Source: the supplement of paper PMC3414501
Counter-ions that a name gives are not always drawn.

Experiments:
[1] = system: S. cerevisiae SK1 pCDA2-eGFP (USY613), sporulating; experiment: CDA2-GFP sporulation assay sensitivity score (z-score vs DMSO controls); higher = stronger inhibition of sporulation, active = hit call of the paper;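 also: active if sensitivity score above 5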
[2] = system: S. cerevisiae AD1-9 (efflux-pump deficient), vegetative growth in YPD; experiment: growth sensitivity score (doubling time z-score vs DMSO controls); higher = slower growth, strongly negative scores also mark growth inhibition (complete suppression), active = hit call of the paper
Outline: (§1)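 Rich medium in microtiter plates was seeded with Saccharomyces cerevisiae strains BY4741 and AD1-9 at an OD600 of 0.065, and compounds were added as a 1:100 dilution of DMSO stock. A Tecan GENios reader recorded optical density every 15 min for 24 hours, with eight solvent-only wells in each experiment. Average doubling time was the time to reach a set generation point divided by generation number. The growth sensitivity score was the compound mean minus the solvent-only mean, divided by the solvent-only standard deviation.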

[3] = system: S. cerevisiae BY4741 (wild-type), vegetative growth in YPD; experiment: as above
Outline: as §1

[4] = stock concentration (mM, diluted 1:100): 10
[5] = stock concentration (mM, diluted 1:100): 8.2
[6] = stock concentration (mM, diluted 1:100): 7.3
[7] = stock concentration (mM, diluted 1:100): 10.1
[8] = stock concentration (mM, diluted 1:100): 7.7
[9] = stock concentration (mM, diluted 1:100): 8.7
[10] = stock concentration (mM, diluted 1:100): 8.6

For C[C@]12CC[C@H]3[C@@H](CCC4=CC(=O)CC[C@@H]43)[C@@H]1CC[C@@H]2O [19-Nortestosterone], the “CDA2-GFP sporulation assay sensitivity score” value [1, 4] was 1.91 (inactive), the growth sensitivity score [2, 4] was 5.3 (active) and the growth sensitivity score [3, 4] was 2.24 (active).
CNC1CC(c2ccc(Cl)c(Cl)c2)c2ccccc21 (stereo not drawn) [Indatraline] was tested, and the “CDA2-GFP sporulation assay sensitivity score” value [1, 4] was 2.43 (inactive).
In the case of C[C@]12CCC(=O)C=C1CC[C@@H]1[C@@H]2CC[C@@]2(C)[C@H]1CC[C@]2(C)O [Methyltestosterone], the “CDA2-GFP sporulation assay sensitivity score” value [1, 4] is reported as 3.87 (inactive), the growth sensitivity score [2, 4] is reported as 32.3 (active) and the growth sensitivity score [3, 4] is reported as 3.83 (active).
c1ccc2c(c1)Nc1ccccc1S2 [Phenothiazine] was tested, and the “CDA2-GFP sporulation assay sensitivity score” value [1, 4] was 3.38 (inactive), the growth sensitivity score [2, 4] was 11.7 (active) and the growth sensitivity score [3, 4] was 5.99 (active).
In the case of COC(=O)N1CCN(C(=O)Cc2ccc(Cl)c(Cl)c2)C(CN2CCCC2)C1 (stereo not drawn), the “CDA2-GFP sporulation assay sensitivity score” value [1, 4] is reported as 3.34 (inactive), the growth sensitivity score [2, 4] is reported as -1.16 (inactive) and the growth sensitivity score [3, 4] is reported as -1.35 (inactive).
In the case of Oc1cc2c(cc1O)[C@H]1c3ccccc3CN[C@@H]1CC2, the “CDA2-GFP sporulation assay sensitivity score” value [1, 4] is reported as -1.42 (inactive), the growth sensitivity score [2, 4] is reported as 0.66 (inactive) and the growth sensitivity score [3, 4] is reported as 0.31 (inactive).
In the case of O=C(O)C(Cl)Cl [Dichloroacetic acid], the “CDA2-GFP sporulation assay sensitivity score” value [1, 4] is reported as 1.21 (inactive), the growth sensitivity score [2, 4] is reported as 0.15 (inactive) and the growth sensitivity score [3, 4] is reported as -0.8 (inactive).
With COc1ccc(CCN)cc1OC [Homoveratrylamine] the “CDA2-GFP sporulation assay sensitivity score” value [1, 4] was -0.12 (inactive), the growth sensitivity score [2, 4] was -1.46 (inactive) and the growth sensitivity score [3, 4] was -1.07 (inactive).
With COc1ccc2c(c1)[C@]13CCCC[C@@H]1[C@H](C2)N(C)CC3 [Dextromethorphan hydrobromide] the “CDA2-GFP sporulation assay sensitivity score” value [1, 5] was 14.1 (active), the growth sensitivity score [2, 5] was -0.05 (inactive) and the growth sensitivity score [3, 5] was -0.39 (inactive).
With CN1[C@@H]2CC(OC(=O)[C@H](CO)c3ccccc3)C[C@H]1[C@@H]1O[C@@H]12 (stereo partly drawn) the “CDA2-GFP sporulation assay sensitivity score” value [1, 6] was -0.1 (inactive), the growth sensitivity score [2, 6] was -1.56 (inactive) and the growth sensitivity score [3, 6] was -0.06 (inactive).
c1ccc2c3c([nH]c2c1)CNCC3 [Tryptoline] was tested, and the “CDA2-GFP sporulation assay sensitivity score” value [1, 4] was 11.7 (active), the growth sensitivity score [2, 4] was -1.27 (inactive) and the growth sensitivity score [3, 4] was -1.07 (inactive).
In the case of c1ccc(Cn2ccnc2)cc1 [1-Benzylimidazole], the “CDA2-GFP sporulation assay sensitivity score” value [1, 4] is reported as 2.48 (inactive), the growth sensitivity score [2, 4] is reported as -1.25 (inactive) and the growth sensitivity score [3, 4] is reported as -1.22 (inactive).
With C=C(C)CN1CC[C@]23c4c5ccc(O)c4O[C@H]2c2[nH]c4ccccc4c2C[C@@]3(O)C1C5 the “CDA2-GFP sporulation assay sensitivity score” value [1, 7] was 4.94 (inactive), the growth sensitivity score [2, 7] was 11.1 (active) and the growth sensitivity score [3, 7] was 0.61 (inactive).
With CCC(COC(=O)c1cc(OC)c(OC)c(OC)c1)(c1ccccc1)N(C)C (stereo not drawn) [Trimebutine maleate] the “CDA2-GFP sporulation assay sensitivity score” value [1, 8] was 0.35 (inactive), the growth sensitivity score [2, 8] was 3.33 (active) and the growth sensitivity score [3, 8] was 0.59 (inactive).
O=C1CN=C(c2ccccc2)c2cc([N+](=O)[O-])ccc2N1 [Nitrazepam] was tested, and the “CDA2-GFP sporulation assay sensitivity score” value [1, 4] was -0.69 (inactive), the growth sensitivity score [2, 4] was 8.16 (active) and the growth sensitivity score [3, 4] was 2.01 (active).
For COc1cc(N)c(Cl)cc1C(=O)NC1CN2CCC1CC2 (stereo not drawn) [Zacopride], the “CDA2-GFP sporulation assay sensitivity score” value [1, 4] was 2.91 (inactive), the growth sensitivity score [2, 4] was -2.46 and the growth sensitivity score [3, 4] was -1.3 (inactive).
In the case of C[C@]12CCC(=O)C[C@@H]1CC[C@@H]1[C@@H]2CC[C@@]2(C)[C@H]1CC[C@]2(C)O [Mestanolone], the “CDA2-GFP sporulation assay sensitivity score” value [1, 7] is reported as 0.79 (inactive), the growth sensitivity score [2, 7] is reported as 2.2 (active) and the growth sensitivity score [3, 7] is reported as -0.15 (inactive).
In the case of NC(=O)OCCCc1ccccc1 [Phenprobamate], the “CDA2-GFP sporulation assay sensitivity score” value [1, 7] is reported as -0.41 (inactive), the growth sensitivity score [2, 7] is reported as -0.54 (inactive) and the growth sensitivity score [3, 7] is reported as 0.48 (inactive).
In the case of NCCc1ccccn1 [2-(2-aminoethyl)pyridine], the “CDA2-GFP sporulation assay sensitivity score” value [1, 4] is reported as -1.07 (inactive), the growth sensitivity score [2, 4] is reported as -0.62 (inactive) and the growth sensitivity score [3, 4] is reported as -1.35 (inactive).
With CC(=O)O[C@H]1C[C@@H]2CC[C@@H]3[C@H](CC[C@@]4(C)[C@H]3C[C@H]([N+]3(C)CCCCC3)[C@@H]4OC(C)=O)[C@@]2(C)C[C@@H]1[N+]1(C)CCCCC1 [Pancuronium] the “CDA2-GFP sporulation assay sensitivity score” value [1, 9] was 2.51 (inactive), the growth sensitivity score [2, 9] was -8.57 and the growth sensitivity score [3, 9] was -0.39 (inactive).
In the case of C[N+]1(CCC(C(N)=O)(c2ccccc2)c2ccccc2)CCCCC1 [Fenpiverinium bromide], the “CDA2-GFP sporulation assay sensitivity score” value [1, 7] is reported as 0.3 (inactive), the growth sensitivity score [2, 7] is reported as -1.25 (inactive) and the growth sensitivity score [3, 7] is reported as -1.06 (inactive).
With C[N+]1(C)CCN(c2ccccc2)CC1 [Dimethylphenylpiperazinium Iodide] the “CDA2-GFP sporulation assay sensitivity score” value [1, 4] was -0.6 (inactive), the growth sensitivity score [2, 4] was -0.59 (inactive) and the growth sensitivity score [3, 4] was -0.67 (inactive).
In the case of CN1C(=O)CN=C(c2ccccc2)c2cc(Cl)ccc21 [Diazepam], the “CDA2-GFP sporulation assay sensitivity score” value [1, 4] is reported as 4.97 (inactive), the growth sensitivity score [2, 4] is reported as 5.55 (active) and the growth sensitivity score [3, 4] is reported as 2.97 (active).
For CC(C)[C@]12O[C@H]1[C@@H]1O[C@]13[C@]1(O[C@H]1C[C@H]1C4=C(CC[C@@]13C)C(=O)OC4)[C@@H]2O [Triptolide], the “CDA2-GFP sporulation assay sensitivity score” value [1, 4] was -1.02 (inactive), the growth sensitivity score [2, 4] was -2.17 and the growth sensitivity score [3, 4] was -0.92 (inactive).
For CCOC(=O)C1(c2ccccc2)CCN(CCC(C#N)(c2ccccc2)c2ccccc2)CC1 [Diphenoxylate], the “CDA2-GFP sporulation assay sensitivity score” value [1, 10] was 1.47 (inactive), the growth sensitivity score [2, 10] was 5.75 (active) and the growth sensitivity score [3, 10] was -0.94 (inactive).
